Assay outcomes (PubChem)
Compounds with a hit are over-represented: about 0.34% of the library has one in this group of screens.
Luc counter – blocks Kinase-Glo luciferase, a counter-screen artifact. Q27757. Kinase-Glo luciferase, ATP luminescence, 8 min. Potency, µM (titrated, usually from 38.3 µM), for inactives: top-dose activity change, negative = inhibition, hits mostly inhibitors. 200,000 compounds, 0.28% hits. AID 1379; further: potency means the concentration at half of the fitted maximal effect; on the % scale 0 is the no-effect control and ±100 the full control effect; nearly all actives have a fitted effect of over 60% in size
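Luminescence was the read-out, taken after 8-minute incubation at ambient temperature. Luciferase turned over luciferin with 10 uM ATP in imidazole pH 7.2 buffer containing KCl, MgCl2, Tween 20 and BSA.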
Lamin A splicing – LMNA splicing modulation. HeLa LMNA splicing GFP/RFP minigene ratio, 48 h. Potency, µM (doses to about 46.1 µM), without a hit: top-dose ratio change, negative = inhibition, usual class: inhibitors. 200,000 compounds, 0.01% hits; active means well fitted inhibition curve with a large enough effect in the signal ratio, with a control signal flat, not every such curve was filed as active; inconclusive means small, poorly fitted or top-dose-only effect, or effect the other way, or a change in a side signal; the % refers to the signal ratio; further: potency means the concentration at half of the fitted maximal effect; on the % scale 0 is the no-effect control and ±100 the full control effect
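S3 HeLa stable clones carrying a lamin A-EGFP splicing minigene plus DsRed2 were seeded at 600 cells/well in Opti-MEM with 2% FBS, pin-dosed and incubated 48 h at 37°C. Acumen cytometry (488 nm) gave the GFP/RFP total-intensity ratio.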
IMPase Li inh – cell-permeable IMPase inhibitors with lithium potentiation; 210,000 compounds, 0.35% hits; CHO-M1 cells, IP1 TR-FRET (IP-One), carbachol + lithium; Potency, µM (highest dose often 59.4 µM), for the others: top-dose activity, negative = IMPase inhibition, hits mostly inhibitors; AID 1457;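 further: IP1 builds up when IMPase is blocked and the TR-FRET signal falls; potency means the concentration at half of the fitted maximal effect; plate controls were basal vehicle for no effect and high inhibitor control for full effect; nearly all actives have a fitted effect of over 50% in size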
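CHO cells stably expressing M1 receptor (2000/well) were cultured 16–30 h, then exposed to compounds with a small lithium addition for 30 min at 37C. IP1 was measured by TR-FRET competition; AC50 from Hill fits.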
TCR activator – activators of T cell receptors; primary human leukocytes, anti-CD3, IL-2 HTRF, 48 h; Potency, µM (doses to about 9.22 µM), for the others: top-dose activation of IL-2 secretion, hits mostly activators; 330,000 tested, under 10 active; further: % of control where 0% means no effect
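Primary human leukocytes were stimulated with a-CD3 beads plus compounds for 48 hr without co-stimulation; secreted IL-2 was quantified by HTRF using a-IL-2-K (europium cryptate) and a-IL-2-d2, excited at 320nm with acceptor emission read at 665nm.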
* = called active by the depositor; ? = inconclusive; . = no result given; ! = not active in a repeat; [ ] = another dose, or the depositor's remark. Unless noted, the call rests on the fitted dose curve; in most records, active means well fitted curve in the direction sought with a large enough effect; inconclusive means small, poorly fitted or top-dose-only effect, or another doubt; inactive means no such curve, though single readings can be large; an effect the other way counts as inactive or inconclusive.

SMILES | Luc counter | Lamin A splicing | IMPase Li inh | TCR activator
CC1=NN(c2ccc(S(=O)(=O)O)cc2C)C(=[OH+])[C@H]1N=Nc1cc(S(=O)(=O)O)ccc1C(=O)O.O.[Cr] | -6%[7.66 µM] | . | 18% | .
CN(C)C(=O)Oc1ccc(-c2cn3cc(Cl)ccc3n2)cc1 | 14µM* | 20% | -5% | 1%[46.1 µM]
O=c1ccc2cc(O[C@@H]3O[C@H](CO)[C@@H](O)[C@H](O)[C@H]3O)c(O)cc2o1 | . | . | . | -22%
c1ccc([Se]c2c(-c3ccccc3)[se]c3ccccc23)cc1 | -1%[39.9 µM] | . | 5.6µM* | .
ClCC[N+]12CC[N+](CCCl)(CC1)C2 (tested in a mixture with another compound) | -6%[7.66 µM] | . | -4% | .
Ic1c(C2=CCCCC2)[se]c2ccccc12 | 1%[39.9 µM] | . | 0% | .
O=c1ccc2cc(OC3OC(CO)C(O)C(O)C3O)c(O)cc2o1 (stereo not given) | 3% | . | 10µM* | .
CN(C)c1ccc(/C=C/c2cc[n+](C)c3ccccc23)cc1 | 13µM* | . | 132% | 51%
C=CC(C)=O | . | . | 0% | .
Nc1ncnc2c1ncn2[C@@H]1O[C@H](COP(=O)(O)OP(=O)(O)OP(=O)(O)O)[C@H]2OC3(O[C@H]21)C([N+](=O)[O-])=CC(=[N+]([O-])[O-])C=C3[N+](=O)[O-] (stereo not given in full) | 2.8µM* | . | -5% | .
CC[C@@]1(O)C(=O)OCc2c1cc1n(c2=O)Cc2cc3c(O)cccc3nc2-1 | . | . | 8.9µM* | .
CN=C=S | . | . | 5% | .
CC[C@@]1(O)C(=O)OCc2c1cc1n(c2=O)Cc2cc3ccccc3nc2-1 | 3% | ? | -21% | .
CC(=O)/C=C/c1ccccc1 | . | . | 4% | 1%
CN(C)[C@@H]1C(=O)C(C(N)=O)=C(O)[C@@]2(O)C(=O)C3=C(O)c4c(O)cccc4[C@@](C)(O)[C@H]3[C@H](O)[C@@H]12 | -7% | ? | 10µM*! | -4%
CC(=O)[O][Hg][c]1ccccc1 | 13µM* | ? | 34% | .
